High-throughput results from PubChem.
This is a sample that favours compounds with a hit; in the whole collection about 4.1% have one here.
DAX1 inh-1: blocks DAX1 repression of SF-1 activated StAR promoter. HEK293T StAR-luciferase reporter, SF-1/DAX-1 repression relief. inhibition, % at 6.8 µM. 370,000 compounds, 1.1% hits. AID 652010;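 active means inhibition above the mean over all tested compounds plus 3 SD, cut at about 3.6% in these data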;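 further: 0% = DAX-1 cells with DMSO and 100% = cells lacking DAX-1 with DMSO; higher inhibition means more luminescence from relief of DAX-1 repression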
hcDAF-12 act: activates DAF-12 receptor from parasite H. contortus | HEK293 hcDAF-12 lit1-tk-luc reporter, luminescence; 0% DMSO, 100% Δ7-dafachronic acid | activation, % at 6.8 µM | 370,000 compounds, 1.4% hits;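 active means activation above the mean of all tested compounds plus 3 SD, cut at about 5.5% in these data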;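 further: 100% = response to 3 µM Δ7-dafachronic acid high control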
hgDAF-12 ag: agonists of H. glycines DAF-12 nuclear receptor | HEK293 GAL4-hgDAF12 UAS-luciferase reporter, agonist luminescence; normalized to butyrate control | activation, % at 6.8 µM | 370,000 compounds, 1.8% hits;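 active means activation above a cutoff set at the mean of all screened compounds plus 3 SD, cut at about 10% in these data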;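 further: 0% = DMSO wells and 100% = sodium butyrate wells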
ssDAF-12 act: S. stercoralis DAF-12 activation, primary screen; HEK293 ssDAF-12/GRIP1 lit1-tk-luc reporter, luminescence; % of 3 µM dafachronic acid response; activation, % at 6.8 µM; 370,000 compounds, 1% hits; AID 652126;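 active means activation above the mean over all tested compounds plus 3 SD, cut at about 0.9% in these data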;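 further: 0% = DMSO-only wells and 100% = 3 µM delta7-dafachronic acid wells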
DAX1 inh-2: inhibits human nuclear receptor DAX1; HEK293 Gal4-DAX1 luciferase reporter, luminescence; inhibition, % at 6.75 µM; 340,000 compounds, 0.99% hits; AID 504766;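 active means inhibition above the mean over all tested compounds plus 3 SD, cut at about 4.2% in these data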;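 further: 0% = DAX1-transfected cells with DMSO and 100% = empty-vector control cells with DMSO; inhibition shows as a rise in luminescence from relieved DAX1 repression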
Target sequence (P51843 207-470 limits assumed): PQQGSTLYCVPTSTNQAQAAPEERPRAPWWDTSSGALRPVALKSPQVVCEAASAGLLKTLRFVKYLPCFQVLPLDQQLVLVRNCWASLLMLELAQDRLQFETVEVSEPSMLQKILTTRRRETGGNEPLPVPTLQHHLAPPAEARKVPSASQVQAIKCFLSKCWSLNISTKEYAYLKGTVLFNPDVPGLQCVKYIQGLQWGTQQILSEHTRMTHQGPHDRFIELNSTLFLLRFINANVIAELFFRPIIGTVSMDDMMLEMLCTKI
DAX1 inh confirm: NR0B1 (human) inhibition, confirmation | shares compounds with DAX1 inh-1 | HEK293T StAR-promoter luciferase reporter, SF-1/DAX-1 repression | inhibition, % at 6.8 µM | 2,400 compounds, 87% hits | AID 652134;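 active means inhibition above the average of every tested compound plus 3 SD, cut at about 3.8% in these data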;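 further: 0% = DAX-1 cells with DMSO and 100% = no DAX-1 control cells with DMSO; active compounds raise luminescence by relieving repression of the StAR reporter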
Target sequence (P51843 whole entry, looked up): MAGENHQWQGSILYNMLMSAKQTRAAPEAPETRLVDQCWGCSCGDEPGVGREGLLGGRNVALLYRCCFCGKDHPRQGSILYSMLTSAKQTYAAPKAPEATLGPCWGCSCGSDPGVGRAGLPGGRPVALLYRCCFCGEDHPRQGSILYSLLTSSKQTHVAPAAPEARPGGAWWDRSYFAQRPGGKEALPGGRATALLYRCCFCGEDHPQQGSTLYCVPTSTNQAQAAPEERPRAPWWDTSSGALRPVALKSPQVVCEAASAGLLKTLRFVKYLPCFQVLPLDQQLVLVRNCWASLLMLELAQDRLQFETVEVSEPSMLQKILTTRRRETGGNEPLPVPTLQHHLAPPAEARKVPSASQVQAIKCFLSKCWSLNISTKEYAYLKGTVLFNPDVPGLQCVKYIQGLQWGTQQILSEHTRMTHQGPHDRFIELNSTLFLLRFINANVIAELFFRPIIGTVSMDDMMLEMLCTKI
SF1 mutant ctr: nonselective inhibitor or artifact in SF-1 mutant DAX1 counter-screen; shares compounds with DAX1 inh-1; HEK293 StAR-luciferase, SF-1 AF2 mutant, luminescence; inhibition, % at 6.8 µM; 2,400 compounds, 78% hits; AID 652136;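 active means inhibition above the mean of all tested compounds plus 3 SD, cut at about 3% in these data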;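 further: 0% = DAX-1 transfected cells with DMSO and 100% = cells without DAX-1 with DMSO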
Active calls of the source: *; x = not tested or not shown.

SMILES | DAX1 inh-1 | hcDAF-12 act | hgDAF-12 ag | ssDAF-12 act | DAX1 inh-2 | DAX1 inh confirm | SF1 mutant ctr
CCc1ccc(NC(=O)N2CCCCCC2)cc1 | 5.2* | 3.8 | 4.0 | -0.3 | 3.6 | 9.8* | 7.0*
COc1ccc(C=C(C#N)c2ccc(OC)cc2)cc1 | 6.7* | 2.7 | 16.7* | -0.1 | 4.0 | 9.1* | 4.0*
COCCNc1c(-c2cc3ccc(C)c(C)c3[nH]c2=O)nc2ccccn12 | 4.9* | 2.6 | 10.4 | -0.9 | -0.1 | 6.1* | 3.3*
Cc1nn(C)cc1S(=O)(=O)Nc1ccc(C(F)(F)F)cc1 | -0.8 | -1.8 | -0.6 | -1.5 | 0.5 | x | x
C/C(=N/NC(=O)c1ccc(C(C)(C)C)cc1)c1cccnc1 | 0.3 | 0.5 | 1.8 | -0.5 | x | x | x
Nc1cc(OCc2ccccc2)ccc1OCc1ccccc1 | 4.7* | 1.1 | 4.3 | -0.1 | 2.5 | 3.6* | 4.5*
O=C(CSc1nnc(NC(=O)c2ccccc2F)s1)NCc1ccco1 | 6.3* | 2.3 | 7.0 | -0.3 | 0.5 | 5.9* | 6.4*
COc1ccc(C(CNC(=O)c2cccc(S(=O)(=O)N3CCCC3)c2)N2CCCC2)cc1 (stereo unspecified) | 5.6* | 0.4 | 2.8 | -0.9 | 1.1 | 3.3 | 2.6
Cc1ccc(-c2onc3ccc(C(=O)/C=C/N(C)C)cc23)cc1 | -0.1 | -0.1 | 3.0 | -0.5 | -2.1 | x | x
CN1[C@@H](Cc2ccccc2)COc2cccc(N3CCSCC3)c2S1(=O)=O | 0.1 | 3.0 | 0.3 | -0.6 | x | x | x
CS(=O)(=O)c1cccc(C(=O)Nc2ccc(-c3nc4ccccc4[nH]3)cc2)c1 | 7.2* | -2.1 | -3.2 | -0.8 | -1.0 | 6.7* | -1.9
CCCCOC(=O)c1nnc(-c2ccc(Cl)cc2)o1 | 0.5 | 0.0 | 2.0 | -1.4 | 0.4 | x | x
CCCS(=O)(=O)NC(=O)C1(C)CCCN(C(=O)c2cc(F)cc(F)c2)C1 (stereo unspecified) | 0.3 | 0.5 | 1.6 | -0.2 | x | x | x
COc1ccc(/C(N)=N/OC(=O)C2CCCCC2)cc1OC | 6.0* | 1.1 | 6.4 | -0.6 | 1.5 | 3.5 | 3.6*
COC(=O)c1ccc2nc(-c3cccc(N)c3)cn2c1 | 5.6* | 3.9 | 5.1 | -1.1 | -1.9 | 5.3* | 1.6
O=C(CC1SC(N2CCCCC2)=NC1=O)Nc1cccc(C(=O)Nc2ncccc2O)c1 (stereo unspecified) | 7.9* | 2.7 | 10.7* | -0.2 | 0.8 | 9.7* | 9.1*
CN1CCC[C@H]1CCNc1ccc2c(=O)c3ccccc3n(C)c2c1 | 8.1* | 5.1 | 9.4 | -0.2 | 1.3 | 15.2* | 9.6*
COc1nc(OC)nc(N2CCC(C(=O)N(C)Cc3ccco3)CC2)n1 | 0.6 | -2.8 | -1.9 | -0.5 | x | x | x
O=C(NN=Cc1ccccc1O)C(O)c1ccccc1 (stereo unspecified) | -0.1 | 1.4 | -0.1 | -0.6 | 0.6 | x | x
CCCCOCCCNC(=O)C[C@@H]1C(=O)N2CCCC3=C2[C@@]1(C(=O)OC)CCCC3 | -0.1 | -0.8 | -0.9 | -0.8 | x | x | x
Cc1ccc2c(c1)N(CCCC(=O)NCc1cccs1)C(=O)CO2 | -0.3 | -3.3 | 0.7 | -2.1 | x | x | x
Cc1[nH]c2ccccc2c1/C=N/NC(=O)CCC(=O)Nc1ccccc1 | 0.0 | 1.9 | -1.5 | -0.6 | 0.1 | x | x
CC(NC(=O)Cn1cc(Br)c([N+](=O)[O-])n1)c1ccccc1 (stereo unspecified) | 0.1 | 1.4 | -1.9 | -0.8 | 4.3* | x | x
OCC1SC(O)C(O)C(O)C1O (stereo unspecified) | 0.4 | 0.4 | 3.4 | -1.4 | x | x | x
COc1ccc(/C(C)=N/NC(=O)Cc2cc(=O)[nH][nH]2)cc1OC | -0.2 | -0.5 | -0.9 | -1.2 | x | x | x
SMILES | DAX1 inh-1 | hcDAF-12 act | hgDAF-12 ag | ssDAF-12 act | DAX1 inh-2 | DAX1 inh confirm | SF1 mutant ctr
C=CCN1C(=O)[C@@H](CC(=O)NCCCCc2ccccc2)[C@]2(C(=O)OC)CCCCC=C12 | -0.1 | -0.1 | 0.9 | -1.6 | x | x | x
CCc1nnc(NC(=O)c2cc(C)oc2C)s1 | 9.5* | 5.5 | 8.8 | 0.6 | 0.9 | 7.9* | 5.6*
Fc1ccc(-c2nnc(-c3ccc(Cl)cc3Cl)o2)cc1 | 5.3* | 4.9 | 12.3* | 0.5 | 2.0 | 8.3* | 3.6*
Fc1cccc(Cc2c(-c3ccccc3)nc3ccc(Cl)cn23)c1 | 4.6* | 0.6 | 3.2 | -0.9 | x | -0.1 | 0.3
COc1ccc(NC(=O)CSc2nccn2Cc2ccco2)cc1 | 5.2* | 1.0 | 8.2 | -0.1 | 0.8 | 6.8* | 6.0*
Cc1c(C(=O)Nc2ccc(Cl)cc2)c2ccccn2c1C(=O)c1ccc(F)cc1 | 1.0 | 0.9 | 0.0 | -0.7 | -0.2 | x | x
c1cncc(Nc2nc(-c3cccs3)cs2)c1 | x | x | x | x | 1.9 | x | x
COc1ccc(Nc2cc(C)nc3c(C)cccc23)cc1OC | 0.4 | 2.1 | -0.7 | -1.5 | 2.6 | x | x
CCOC(=O)C1CCCCN1C(=O)[C@@H]1CC=C[C@@H]2CCN(c3ccccc3)C(=O)[C@@H]21 (stereo partly specified) | x | -0.2 | 0.5 | -1.5 | x | x | x
COC(=O)[C@H]1C[C@@]2(O)CN(S(=O)(=O)c3ccc(C)cc3)C[C@@]2(OC(=O)NCc2ccc(OC)c(OC)c2)C[C@H]1C(=O)OC | 5.5* | -1.1 | 0.9 | -0.7 | 1.0 | 1.0 | -0.1
O=C(Nc1ccccc1)c1ccncc1 | 0.1 | -0.6 | -0.8 | -0.9 | -0.6 | x | x
CCCCN(C)C(=O)c1cn(C(C)c2ccccc2)nn1 (stereo unspecified) | 0.1 | -0.5 | 2.9 | -1.4 | x | x | x
COc1ccc(/C(N)=N/OC(=O)C2CCCCC2)cc1 | 5.9* | 0.5 | 8.7 | 0.3 | 1.5 | 8.9* | 5.8*
CCCCCn1nnnc1C1(C)CSCC(=O)N1Cc1ccco1 (stereo unspecified) | -1.3 | -2.3 | -4.1 | -1.2 | x | x | x
Cn1c(NCc2cccnc2)nc2cc(-c3cccc(C(F)(F)F)c3)sc2c1=O | -0.2 | -0.7 | -2.5 | -1.1 | x | x | x
CCOc1ccc(NC(=O)/C(C#N)=C/c2cn(CC(=O)O)c3ccccc23)cc1 | 0.4 | 2.5 | -1.5 | -0.3 | -0.3 | x | x
CCC(CC)NC(=O)Cc1ccccc1[N+](=O)[O-] | 0.8 | 5.6* | 1.9 | 0.1 | 0.8 | x | x
CC(=O)Nc1cnc(-c2ccc3c(c2)OCO3)cn1 | 4.8* | 4.6 | 12.4* | -0.4 | x | 9.0* | 5.7*
CCOc1ccc(NS(=O)(=O)c2ccc(C(=O)NCC(c3ccc(OC)cc3)N3CCCC3)cc2)cc1 (stereo unspecified) | 7.5* | -0.1 | 0.1 | -0.2 | 1.1 | 7.0* | 4.9*
COc1ccc(C2c3c(nc[nH]c3=O)Oc3nc[nH]c(=O)c32)cc1 | x | x | x | x | -0.7 | x | x
CCN1C(=O)CC(c2ccc(OC(C)C)cc2)C1=O (stereo unspecified) | 0.4 | -0.1 | 0.2 | -0.9 | 4.5* | x | x
